From PubChem BioAssay (NCATS)
Inconclusive results are not listed. Active and inactive are the calls of the source. Unless noted, calls follow the shape of the dose curve; as a rule, active = well fitted curve in either direction with a large enough effect (not every such curve was filed as active); inconclusive = small, poorly fitted or top-dose-only effect, or another doubt; inactive = flat fitted curve, though single readings scatter.

Key:
[1] = molecular target: Lysosomal acid glucosylceramidase (Homo sapiens) (UniProt P04062); assay: Glucocerebrosidase-p2 (AID 348; in the data active = potency below about 10 µM; also: potency is read from the fitted curve at half-maximal effect); conditions: purified GBA, blue fluorogenic substrate, 40 min
Chain of Lysosomal acid glucosylceramidase (Homo sapiens) (P04062 whole entry, looked up): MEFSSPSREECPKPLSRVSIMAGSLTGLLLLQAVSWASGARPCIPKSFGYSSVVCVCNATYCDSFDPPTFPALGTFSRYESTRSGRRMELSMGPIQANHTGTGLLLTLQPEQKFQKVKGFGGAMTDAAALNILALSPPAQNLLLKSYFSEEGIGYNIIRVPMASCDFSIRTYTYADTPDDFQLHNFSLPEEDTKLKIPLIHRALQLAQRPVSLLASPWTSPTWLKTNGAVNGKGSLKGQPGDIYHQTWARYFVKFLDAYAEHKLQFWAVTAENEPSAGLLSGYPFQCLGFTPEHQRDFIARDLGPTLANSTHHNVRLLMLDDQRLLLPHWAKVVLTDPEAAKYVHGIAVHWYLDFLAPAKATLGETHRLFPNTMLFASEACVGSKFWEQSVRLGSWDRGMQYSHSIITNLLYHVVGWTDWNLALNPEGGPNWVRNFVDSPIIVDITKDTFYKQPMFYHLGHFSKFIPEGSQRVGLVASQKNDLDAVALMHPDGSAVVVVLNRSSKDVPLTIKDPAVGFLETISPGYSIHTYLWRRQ
How it was run: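 Compounds titrated from 0.6 nM upwards against 0.2 nM enzyme in pH 5.9 citric acid/KH2PO4, taurocholate, tween-20; blue fluorogenic substrate 80 uM, 40 min room temperature, stopped and read Ex 365/Em 440 for AC50.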

[2] = AP1 Signaling Pathway (AID 357); conditions: ME-180 AP-1-bla reporter, EGF-induced, beta-lactamase ratio, 5 h; at 7.69 µM (top of the series) unless noted; also: % is scaled to controls: 0 for no effect and ±100 for the full control effect
How it was run: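 Read-out was the 460nm/530nm emission ratio (excitation 405nm) after CCF4 loading for 2.5 hours at room temperature. Cells carried an AP-1-driven beta-lactamase reporter, were stimulated with EC50 EGF plus compound for 5 hours, and AC50 values came from titrations.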

[3] = molecular target: Cytochrome P450 1A2 (Homo sapiens) (UniProt P05177); assay: p450-cyp1a2 (AID 410; calls by dose curve; also: potency is read from the fitted curve at half-maximal effect;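 as to activity change, negative = inhibition: -100% = full effect of reference inhibitor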); conditions: recombinant CYP1A2, luciferin-ME demethylation, luminescence; series mostly up to 11.4 µM
Chain of Cytochrome P450 1A2 (Homo sapiens) (P05177 whole entry, looked up): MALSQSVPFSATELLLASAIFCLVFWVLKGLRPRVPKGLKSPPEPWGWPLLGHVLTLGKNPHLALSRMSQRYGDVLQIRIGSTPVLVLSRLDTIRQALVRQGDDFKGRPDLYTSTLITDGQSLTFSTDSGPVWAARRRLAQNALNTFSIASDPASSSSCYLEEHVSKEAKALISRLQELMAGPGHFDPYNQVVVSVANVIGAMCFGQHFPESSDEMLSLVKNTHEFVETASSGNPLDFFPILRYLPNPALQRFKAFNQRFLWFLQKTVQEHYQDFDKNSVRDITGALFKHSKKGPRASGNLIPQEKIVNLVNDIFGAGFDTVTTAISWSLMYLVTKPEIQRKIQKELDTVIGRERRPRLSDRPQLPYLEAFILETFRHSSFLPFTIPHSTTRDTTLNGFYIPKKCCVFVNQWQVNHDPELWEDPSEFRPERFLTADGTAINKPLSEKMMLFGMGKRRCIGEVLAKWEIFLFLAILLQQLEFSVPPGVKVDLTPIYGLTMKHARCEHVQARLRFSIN
How it was run: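 Inhibition was calculated relative to 57 uM furafylline (full inhibition). The reaction used human CYP1A2 at 20nM with Luciferin-ME at its Km, 100uM, driven by an NADPH-regenerating system for 60 min at room temperature.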

[4] = NFAT Signaling Pathway (AID 444); conditions: Jurkat NFAT-bla M1, carbachol, beta-lactamase ratio, 5 h; at 7.69 µM (top of the series) unless noted;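 also: carbachol stimulus at about its EC50 of 1 µM final; % is scaled to controls: 0 for no effect and ±100 for the full control effect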
How it was run: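 Jurkat cells with NFAT-driven β-lactamase reporter and co-expressed M1 receptor, stimulated with carbachol (final 1 uM, ~EC50), compound titration, 5 h at 37 °C. CCF4 loaded 1 h at RT; 460/530 nm ratio gave %activity and AC50.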

[5] = Stat Signaling Pathway (AID 446); conditions: ME-180 SIE beta-lactamase reporter, IL-6 stimulated, 5 h; at 7.69 µM (top of the series) unless noted;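 also: ME-180 cervical cancer cells given 40 pM IL-6 alongside compound; SIE-controlled beta-lactamase reporter measured as 460/530 nm FRET emission ratio; % is scaled to controls: 0 for no effect and ±100 for the full control effect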
How it was run: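 Reporter line: ME-180 cervical carcinoma, SIE-beta-lactamase. Treatment: compound with 40 pM IL-6, 5 hrs, 37 C, in low-serum OPTI-MEM with 10 mM HEPES pH 7.3. Detection: 460/530 nm fluorescence.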

[6] = molecular target: Glucocorticoid receptor (Homo sapiens) (UniProt P04150); assay: GR-GFP Redistribution (AID 450;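 active = compounds whose dose series gives a full or clear partial fitted curve of increased nuclear translocation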; also: potency is read from the fitted curve at half-maximal effect); conditions: U2OS GR-GFP nuclear translocation, laser cytometry, 2 h
Chain of Glucocorticoid receptor (Homo sapiens) (P04150 whole entry, looked up, the tested form may be a part): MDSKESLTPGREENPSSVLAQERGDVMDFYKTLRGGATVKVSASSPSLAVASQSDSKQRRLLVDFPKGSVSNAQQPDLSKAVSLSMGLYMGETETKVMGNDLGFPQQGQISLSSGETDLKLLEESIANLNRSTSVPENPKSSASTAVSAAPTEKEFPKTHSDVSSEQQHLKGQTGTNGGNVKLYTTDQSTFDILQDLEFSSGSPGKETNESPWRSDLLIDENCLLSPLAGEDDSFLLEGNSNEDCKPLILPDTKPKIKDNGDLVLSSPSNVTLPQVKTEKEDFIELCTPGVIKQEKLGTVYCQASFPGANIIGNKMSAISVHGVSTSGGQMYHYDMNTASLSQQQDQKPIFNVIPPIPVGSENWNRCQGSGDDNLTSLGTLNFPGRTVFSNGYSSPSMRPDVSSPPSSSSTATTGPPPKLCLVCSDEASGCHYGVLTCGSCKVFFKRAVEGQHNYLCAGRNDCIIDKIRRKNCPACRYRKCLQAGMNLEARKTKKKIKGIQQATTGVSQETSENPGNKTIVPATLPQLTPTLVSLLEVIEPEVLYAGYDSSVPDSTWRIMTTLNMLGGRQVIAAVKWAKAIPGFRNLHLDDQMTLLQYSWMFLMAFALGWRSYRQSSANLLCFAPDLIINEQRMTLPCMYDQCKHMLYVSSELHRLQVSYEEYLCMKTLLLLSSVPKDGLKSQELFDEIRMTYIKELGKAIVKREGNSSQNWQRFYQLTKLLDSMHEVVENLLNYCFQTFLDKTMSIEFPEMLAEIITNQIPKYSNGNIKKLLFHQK

[7] = molecular target: Glucocorticoid receptor (Homo sapiens) (UniProt P04150); assay: GR-EFC Redistribution (AID 451; calls by dose curve; also: potency is read from the fitted curve at half-maximal effect); conditions: CHO-K1 GR-EFC translocation, beta-gal luminescence, 2 h
How it was run: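 CHO-K1 cells expressing nuclear EA and GR-ED fragments of b-gal; compounds titrated up to 46 uM final, 2 h at 37 C. GR nuclear translocation read as complemented b-gal luminescence after 1 h RT detection.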

[8] = molecular target: 3',5'-cyclic-AMP phosphodiesterase 4B (Homo sapiens) (UniProt Q07343); assay: qHTS Assay for Inhibitors of PDE-IV (AID 607; active = well fitted activation curve with a large enough effect in the main read-out, with a control signal flat, not every such curve was filed as active; also: % of control where 0% means no effect); conditions: HEK293 ACTOne CNG channel cells, membrane potential fluorescence; series mostly up to 22.9 µM
Chain of 3',5'-cyclic-AMP phosphodiesterase 4B (Homo sapiens) (Q07343 whole entry, looked up): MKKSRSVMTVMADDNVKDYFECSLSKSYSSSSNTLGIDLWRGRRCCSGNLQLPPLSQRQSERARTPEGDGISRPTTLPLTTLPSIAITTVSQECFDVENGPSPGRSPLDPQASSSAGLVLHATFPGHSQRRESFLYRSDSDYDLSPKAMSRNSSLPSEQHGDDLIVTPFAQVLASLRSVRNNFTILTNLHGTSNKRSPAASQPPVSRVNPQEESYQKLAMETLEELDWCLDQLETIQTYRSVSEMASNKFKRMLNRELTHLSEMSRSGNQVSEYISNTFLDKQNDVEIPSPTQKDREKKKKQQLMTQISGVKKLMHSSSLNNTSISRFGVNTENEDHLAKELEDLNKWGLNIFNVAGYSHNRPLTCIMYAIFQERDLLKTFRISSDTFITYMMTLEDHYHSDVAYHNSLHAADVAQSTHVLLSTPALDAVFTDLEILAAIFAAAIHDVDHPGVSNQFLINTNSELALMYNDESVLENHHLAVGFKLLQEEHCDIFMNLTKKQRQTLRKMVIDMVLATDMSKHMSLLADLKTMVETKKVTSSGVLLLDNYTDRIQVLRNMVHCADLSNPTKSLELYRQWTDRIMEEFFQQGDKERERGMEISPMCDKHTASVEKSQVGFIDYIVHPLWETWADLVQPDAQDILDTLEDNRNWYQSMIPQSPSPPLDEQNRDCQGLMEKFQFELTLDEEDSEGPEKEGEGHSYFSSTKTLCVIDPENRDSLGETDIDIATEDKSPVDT
How it was run: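 Cell-based read-out of cAMP via a modified cyclic nucleotide-gated channel and membrane potential dye (535/590 nm) in HEK293 cells expressing PDE4 endogenously. Compounds tested up to 22.9 uM final; 100 uM RO 20-1724 reference.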

[9] = molecular target: Cytochrome P450 2C19 (Homo sapiens) (UniProt P33261); assay: qHTS Assay for Inhibitors and Substrates of Cytochrome P450 2C19 (AID 899; active = well fitted curve in the direction sought with a large enough effect; an effect the other way counts as inactive or inconclusive; also: nearly all actives have a fitted effect of over 60% in size; also: potency is read from the fitted curve at half-maximal effect); conditions: recombinant CYP2C19, luciferin-H EGE luminescence; series mostly up to 11.4 µM
Chain of Cytochrome P450 2C19 (Homo sapiens) (P33261 whole entry, looked up): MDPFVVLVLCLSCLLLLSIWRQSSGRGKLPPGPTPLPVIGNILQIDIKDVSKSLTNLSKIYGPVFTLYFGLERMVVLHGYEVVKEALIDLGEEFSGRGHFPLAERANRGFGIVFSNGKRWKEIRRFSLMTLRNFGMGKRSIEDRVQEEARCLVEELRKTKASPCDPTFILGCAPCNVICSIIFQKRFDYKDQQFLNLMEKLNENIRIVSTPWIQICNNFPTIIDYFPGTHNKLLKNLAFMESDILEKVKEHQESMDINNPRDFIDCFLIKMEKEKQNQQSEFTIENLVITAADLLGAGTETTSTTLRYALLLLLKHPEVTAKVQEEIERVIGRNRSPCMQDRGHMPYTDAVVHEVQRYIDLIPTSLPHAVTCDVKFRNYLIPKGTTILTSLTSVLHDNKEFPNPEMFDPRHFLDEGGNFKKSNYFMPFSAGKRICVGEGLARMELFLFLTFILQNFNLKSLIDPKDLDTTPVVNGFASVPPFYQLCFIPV
How it was run: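 Signal comes from luciferase acting on luciferin released by CYP2C19-mediated hydroxylation of Luciferin-H EGE, 10uM (KM). Assay mix: 5nM enzyme, 50mM KPO4; 60 min at 37C with NADPH regeneration. Data normalized against 57uM ketoconazole.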

[10] = molecular target: Mitogen-activated protein kinase 10 (Mus musculus) (UniProt Q61831); assay: JNK3 AlphaScreen Assay (AID 530); conditions: JNK3 lysate, c-Jun phosphorylation; series mostly up to 11.4 µM;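 also: kinase came from lysate of stimulated human HepG2 cells; signal reports phosphorylation of biotinylated GST-cJun 1-79 at Ser73 with 10 µM ATP; % is scaled to controls: 0 for no effect and ±100 for the full control effect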
How it was run: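 qHTS format: compounds tested as titrations against IL-1beta/TNF-alpha-activated HepG2 lysate JNK3 with biotin-GST-cJun substrate and 10 uM ATP at room temperature. Loss of anti-phospho-cJun AlphaScreen signal indicates inhibition.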

[11] = molecular target: Cytochrome P450 2D6 (Homo sapiens) (UniProt P10635); assay: qHTS Assay for Inhibitors and Substrates of Cytochrome P450 2D6 (AID 891; active = well fitted curve in the direction sought with a large enough effect; an effect the other way counts as inactive or inconclusive; also: potency is read from the fitted curve at half-maximal effect; nearly all actives have a fitted effect of over 60% in size); conditions: recombinant CYP2D6, luciferin-ME EGE luminescence; series mostly up to 11.4 µM
Chain of Cytochrome P450 2D6 (Homo sapiens) (P10635 whole entry, looked up): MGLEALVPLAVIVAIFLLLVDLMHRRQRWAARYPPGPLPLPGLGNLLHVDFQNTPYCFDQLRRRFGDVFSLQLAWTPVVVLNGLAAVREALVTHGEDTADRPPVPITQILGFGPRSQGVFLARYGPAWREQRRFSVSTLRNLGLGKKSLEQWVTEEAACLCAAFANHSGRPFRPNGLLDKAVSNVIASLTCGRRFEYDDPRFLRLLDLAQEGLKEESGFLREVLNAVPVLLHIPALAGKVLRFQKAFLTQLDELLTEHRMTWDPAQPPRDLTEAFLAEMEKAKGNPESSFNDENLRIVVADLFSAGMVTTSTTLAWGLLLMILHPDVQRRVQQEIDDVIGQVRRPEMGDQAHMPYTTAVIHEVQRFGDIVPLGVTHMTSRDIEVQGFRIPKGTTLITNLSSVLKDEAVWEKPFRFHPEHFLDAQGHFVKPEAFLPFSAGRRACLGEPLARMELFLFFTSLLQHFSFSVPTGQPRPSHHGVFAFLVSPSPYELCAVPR
How it was run: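 Human CYP2D6 (5 nM) with 30 uM Luciferin-ME EGE (at Km) in 100 mM KPO4, compound preincubated 10 min, then NADPH regeneration system for 60 min at room temperature. Luciferin read by luminescence; normalized to 1.43 uM quinidine.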

[12] = molecular target: Cytochrome P450 2C9 (Homo sapiens) (UniProt P11712); assay: qHTS Assay for Inhibitors and Substrates of Cytochrome P450 2C9 (AID 883; active = well fitted curve in the direction sought with a large enough effect; an effect the other way counts as inactive or inconclusive; also: nearly all actives have a fitted effect of over 60% in size; also: potency is read from the fitted curve at half-maximal effect); conditions: recombinant CYP2C9, luciferin-H luminescence, 60 min; series mostly up to 11.4 µM
Chain of Cytochrome P450 2C9 (Homo sapiens) (P11712 whole entry, looked up): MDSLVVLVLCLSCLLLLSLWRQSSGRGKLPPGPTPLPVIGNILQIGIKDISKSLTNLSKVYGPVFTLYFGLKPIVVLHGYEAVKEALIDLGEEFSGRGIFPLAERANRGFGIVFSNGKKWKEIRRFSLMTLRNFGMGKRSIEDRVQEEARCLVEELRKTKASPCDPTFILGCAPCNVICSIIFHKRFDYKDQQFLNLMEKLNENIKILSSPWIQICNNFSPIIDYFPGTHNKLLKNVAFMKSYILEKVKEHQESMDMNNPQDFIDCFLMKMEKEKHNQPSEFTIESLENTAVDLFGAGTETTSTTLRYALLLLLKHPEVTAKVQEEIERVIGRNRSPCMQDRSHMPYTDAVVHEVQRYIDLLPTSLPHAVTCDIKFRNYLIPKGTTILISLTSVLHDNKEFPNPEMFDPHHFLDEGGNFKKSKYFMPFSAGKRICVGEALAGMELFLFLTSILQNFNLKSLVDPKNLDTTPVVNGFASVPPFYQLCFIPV
How it was run: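 Signal: luciferase luminescence reporting luciferin produced by CYP2C9. Conditions: 10nM enzyme, Luciferin-H 100uM at KM, 25mM KPO4, 37C, 60 min NADPH-driven reaction. Reference: 57uM sulphaphenazole as 100% inhibition.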

[13] = molecular target: Cytochrome P450 3A4 (Homo sapiens) (UniProt P08684); assay: qHTS Assay for Activators of Cytochrome P450 3A4 (AID 885; active = well fitted curve in the direction sought with a large enough effect; an effect the other way counts as inactive or inconclusive; also: nearly all actives have a fitted effect of over 65% in size); conditions: recombinant CYP3A4, Luciferin-PPXE luminescence, 60 min; series mostly up to 11.4 µM
Chain of Cytochrome P450 3A4 (Homo sapiens) (P08684 whole entry, looked up): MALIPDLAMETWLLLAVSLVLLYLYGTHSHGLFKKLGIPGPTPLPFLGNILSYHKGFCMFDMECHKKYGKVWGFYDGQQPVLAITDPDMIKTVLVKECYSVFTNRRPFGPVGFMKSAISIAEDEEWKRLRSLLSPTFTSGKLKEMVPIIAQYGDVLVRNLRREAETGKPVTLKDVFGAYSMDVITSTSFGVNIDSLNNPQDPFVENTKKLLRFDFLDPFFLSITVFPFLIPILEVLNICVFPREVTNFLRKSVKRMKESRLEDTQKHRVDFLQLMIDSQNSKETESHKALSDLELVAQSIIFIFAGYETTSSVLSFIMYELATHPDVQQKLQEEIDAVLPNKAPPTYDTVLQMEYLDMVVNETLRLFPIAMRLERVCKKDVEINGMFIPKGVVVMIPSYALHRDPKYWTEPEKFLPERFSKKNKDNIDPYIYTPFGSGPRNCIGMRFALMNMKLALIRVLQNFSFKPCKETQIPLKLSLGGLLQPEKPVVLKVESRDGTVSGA
How it was run: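 Signal was normalized against complete inhibition by 57 uM ketoconazole. The reaction used 20nM CYP3A4 with 25uM Luciferin-PPXE, 10-min compound preincubation and a 60-min NADPH-supported step at RT.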

[14] = Confirmation and Secondary Assay for Modulators of Hemoglobin Beta Chain Splicing at IVS2 654 locus (AID 910; active = well fitted curve in the direction sought with a large enough effect; an effect the other way counts as inactive or inconclusive;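 also: HeLa cells stably carrying EGFP split by mutant beta-globin IVS2-654 intron; % of control where 0% means no effect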); conditions: HeLa EGFP-654 splicing reporter, GFP fluorescence, 48 h; series mostly up to 38.3 µM
How it was run: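 HeLa cells stably expressing EGFP interrupted by β-globin IVS2-654 intron, seeded overnight in Opti-MEM/2% FCS, then treated 2 days at 37 °C. Restored splicing read as total peak GFP intensity per well by laser scanning cytometry (488 nm excitation, 500–520 nm emission); 500 nM antisense PNA as control.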

[15] = qHTS Assay for Identification of Small Molecule Agonists for Hypoxia Response Element Signaling Pathway (AID 914; active = well fitted activation curve with a large enough effect in the signal ratio, with a control signal flat, not every such curve was filed as active; the % refers to the signal ratio; also: % of control where 0% means no effect); conditions: ME-180 HRE-bla reporter, beta-lactamase ratio, CoCl2, 17 h; activation: stronger effect = higher value
How it was run: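 ME-180 cells carrying an HRE-driven beta-lactamase reporter were treated with compounds in a titration series plus an EC50 level of CoCl2 for 17 h at 37 degrees Celsius; CCF4 readout as the 460nm/530nm ratio gave AC50 values.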

[16] = Confirmation and Secondary Assay for Modulators of Hemoglobin Beta Chain Splicing at IVS2 705 locus (AID 930; active = well fitted curve in the direction sought with a large enough effect; an effect the other way counts as inactive or inconclusive;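 also: HeLa cells stably expressing the EGFP-705 splicing reporter; % of control where 0% means no effect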); conditions: HeLa EGFP-705 splicing reporter, GFP fluorescence, 48 h; series mostly up to 38.3 µM
How it was run: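 HeLa cells stably carrying EGFP interrupted by mutant beta-globin IVS2-705 intron (CMV-driven) were seeded at 500 cells/well, treated next day with compound for 2 days at 37C; corrected splicing restores EGFP, read as total peak GFP intensity per well.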

[17] = molecular target: Cytochrome P450 3A4 (Homo sapiens) (UniProt P08684); assay: qHTS Assay for Inhibitors and Substrates of Cytochrome P450 3A4 (AID 884; active = well fitted curve in the direction sought with a large enough effect; an effect the other way counts as inactive or inconclusive; also: potency is read from the fitted curve at half-maximal effect; nearly all actives have a fitted effect of over 50% in size); conditions: recombinant CYP3A4, Luciferin-PPXE luminescence; series mostly up to 57.1 µM
How it was run: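 20 nM human CYP3A4 with 25 uM Luciferin-PPXE (at KM) in 200 mM KPO4, preincubated 10 min with compound; NADPH regeneration started a 60 min RT reaction. Luciferin detected by luminescence, normalized to 57 uM ketoconazole as full inhibition.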

Cc1ccc(S(=O)(=O)N[C@H](CN)C(=O)O)cc1
inactive: Potency [1] > 11.4 µM | activity change, negative = inhibition [2] 10.5% | activity change, negative = inhibition [3] -18.5% [at 2.29 µM] | activity change, negative = inhibition [4] 3.21% | activity, negative = inhibition [5] 8.31% | Potency [6] > 46 µM | Potency [7] > 9.22 µM | Potency [8] | Potency [9]

C/C(=N/NC1=NCCN1)c1cn(C2=NCCN2)nc1C
inactive: Potency [1] > 11.4 µM | activity change, negative = inhibition [2] 6.21% | activity change, negative = inhibition [3] -13.9% [at 2.29 µM] | activity change, negative = inhibition [4] -15.6% | activity, negative = inhibition [5] 1.37% | Potency [7] > 9.22 µM | Potency [10] | Potency [8]

O=C(Nc1ccc(Nc2ccc3c(c2)C(=O)c2ccccc2C3=O)c2c1C(=O)c1ccccc1C2=O)c1ccccc1
active: Potency [3] 1.58 µM
inactive: Potency [1] > 11.4 µM | activity change, negative = inhibition [2] -0.845% | activity change, negative = inhibition [4] 18.6% | activity, negative = inhibition [5] 13% | Potency [6] > 46 µM | Potency [10] | Potency [8]

Nc1cc2c(nc3c4ccccc4c(N)cc3[n+]2-c2cccc3ccccc23)c2ccccc12 (tested in a mixture with another compound)
inactive: Potency [1] > 11.4 µM | activity change, negative = inhibition [2] 11.3% | activity change, negative = inhibition [4] 8.58% | activity, negative = inhibition [5] 6.04% | Potency [6] > 46 µM | Potency [7] > 9.22 µM | Potency [8]
active: Potency [3] 1.26 µM | Potency [11] 1.58 µM

Cc1ccc(C(N)=Nc2ccccc2)cc1
active: Potency [11] 3.16 µM
inactive: Potency [1] > 11.4 µM | activity change, negative = inhibition [2] 18.3% | Potency [3] | activity change, negative = inhibition [4] -2.23% | activity, negative = inhibition [5] -4.47% | Potency [6] > 46 µM | Potency [7] > 9.22 µM

COC(=O)N1CCC2(CCCN(Cc3cc(C(F)(F)F)cc(C(F)(F)F)c3)C2)CC1
inactive: Potency [1] > 11.4 µM | activity change, negative = inhibition [2] 12% | Potency [3] | activity change, negative = inhibition [4] 0.959% | activity, negative = inhibition [5] -1.27% | Potency [7] > 46 µM | Potency [10] | Potency [8]

Clc1ccc(CN2CCCN(Cc3ccc(Cl)cc3)C2c2cc3ccccc3c3ccccc23)cc1
active: Potency [3] 0.794 µM | Potency [11] 0.199 µM | Potency [9] 0.794 µM
inactive: Potency [1] > 11.4 µM | activity change, negative = inhibition [2] 6.24% | activity change, negative = inhibition [4] -10.5% | activity, negative = inhibition [5] 2.22% | Potency [6] > 46 µM | Potency [10] | Potency [12]

CN(C)C(=O)c1ccc(-c2nc(Nc3ccc(F)cc3)c3ccccc3n2)cc1
active: Potency [3] 3.98 µM
inactive: Potency [1] > 11.4 µM | activity change, negative = inhibition [2] -18.3% | activity change, negative = inhibition [4] 1.18% | activity, negative = inhibition [5] -8.08% | Potency [6] > 46 µM | Potency [10] | Potency [13] | outcome [14] | activation [15] 14.9% | outcome [16]

O=C(O)[C@@H](O)Cc1ccccn1
inactive: Potency [1] > 11.4 µM | activity change, negative = inhibition [2] 4.97% | Potency [3] | activity change, negative = inhibition [4] 2.96% | activity, negative = inhibition [5] 4.36% | Potency [6] > 46 µM | Potency [10] | Potency [8] | activation [15] 0.65%

COc1ccc2nc(NCN3C(=O)c4ccccc4C3=O)sc2c1
active: Potency [3] 3.98 µM | Potency [9] 2.51 µM
inactive: Potency [1] > 11.4 µM | activity change, negative = inhibition [2] 2.48% | activity change, negative = inhibition [4] -16% | activity, negative = inhibition [5] 10.9% | Potency [6] > 46 µM | Potency [10] | Potency [8]

CCN1CCCCC(=N/O)/C(=N/O)CCCC1
inactive: Potency [1] > 11.4 µM | activity change, negative = inhibition [2] -1.64% | Potency [3] | activity change, negative = inhibition [4] -10.8% | activity, negative = inhibition [5] 2.5% | Potency [6] > 46 µM | Potency [10] | Potency [8]

CN(CCc1ccccn1)c1ccc2c(c1)C(=O)c1ccccc1-2
inactive: Potency [1] > 2.29 µM | activity change, negative = inhibition [2] 7.03% | activity change, negative = inhibition [4] 0.0317% | activity, negative = inhibition [5] -7.39% | Potency [6] > 46 µM | Potency [7] > 9.22 µM | Potency [8]
active: Potency [3] 0.158 µM | Potency [17] 3.16 µM | Potency [9] 2.51 µM

C[C@@]12CC(=O)[C@@H]3[C@@H](CCC4=CC(=O)CC[C@]43C)[C@@H]1CC=C2CC(=O)O
inactive: Potency [1] > 11.4 µM | activity change, negative = inhibition [2] -4.3% | Potency [3] | activity change, negative = inhibition [4] 23.5% | activity, negative = inhibition [5] 2.31% | Potency [6] > 46 µM | Potency [10] | Potency [8] | activation [15] -1.62%

Nc1c(S(=O)(=O)O)cc(Nc2cccc(S(N)(=O)=O)c2)c2c1C(=O)c1ccccc1C2=O
inactive: Potency [1] > 11.4 µM | activity change, negative = inhibition [2] 26% | activity change, negative = inhibition [4] -26.6% | activity, negative = inhibition [5] 2.62% | Potency [6] > 46 µM | Potency [7] > 9.22 µM | Potency [8] | Potency [13]
active: Potency [3] 3.98 µM | Potency [12] 3.16 µM

COc1cc(C2SCCCCCCCCCCSC(c3ccc(O)c(OC)c3)SCCCCCCCCCCS2)ccc1O (centres undefined)
inactive: Potency [1] > 11.4 µM | activity change, negative = inhibition [2] -0.286% | activity change, negative = inhibition [3] -6.9% [at 2.29 µM] | activity change, negative = inhibition [4] 19.7% | activity, negative = inhibition [5] 9.48% | Potency [6] > 46 µM | Potency [10] | Potency [8]
